Structures are written as SMILES. Results filed as inconclusive are left out. A number with no mark means an inactive call. The list shows a part of the results. The source made the active and inactive calls. Calls follow the shape of the dose curve; as a rule, active = well fitted curve in the direction sought with a large enough effect; inconclusive = small, poorly fitted or top-dose-only effect, or another doubt; inactive = no such curve, though single readings can be large; an effect the other way counts as inactive or inconclusive.

Assay [1] concerns the target Tumor susceptibility gene 101 protein (Homo sapiens) (UniProt Q99816). Put plainly: qHTS Assay for Iinhibitors of HIV-1 Budding by Blocking the Interaction of PTAP/TSG101: Hit Validation (AID 651600). Also: nearly all actives have a fitted effect of over 70% in size. Also: potency is read from the fitted curve at half-maximal effect. As to activity change, negative = inhibition: % is scaled to controls: 0 for no effect and ±100 for the full control effect. The method in brief:
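Measuring PTAP–Tsg101 interaction by FP: protein at 10 uM and fluorescent peptide at 50 nM (final), buffer 10 mM HEPES pH 7.5 with 0.15 M NaCl, 3 mM EDTA, 0.1 mM TCEP, 0.01% Tween 20; 20 min incubation, r.t.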

Assay [2] has as its target Rap guanine nucleotide exchange factor 3 (Homo sapiens) (UniProt O95398). Put plainly: Confirmatory qHTS for antagonist of cAMP-regulated guanine nucleotide exchange factor 3 (EPAC1) (AID 1645880). Also: nearly all actives have a fitted effect of over 55% in size. Also: potency is read from the fitted curve at half-maximal effect.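 As to activity, negative = inhibition: plate controls were DMSO only for no effect and full effect of the ATA control for full effect.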 To be noted: EPAC1 Rap1B-BODIPY-GDP exchange, fluorescence; activity, negative = inhibition: at 115 µM (top of the series). A digest of the protocol: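 Released BODIPY-GDP fluoresces less than Rap1-bound BODIPY-GDP; the signal is followed at 480/540 nm at 5-min intervals over 30 min, after 5 min at room temperature. Reactions contain 100 nM EPAC1, 250 nM RAP1B-BODIPY-GDP and 50 uM GDP; results are normalized to ATA and DMSO.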
Background: qHTS replaces the single test concentration by a dilution series.

For assay [3] the target is unchanged. Nature of the assay: Confirmatory qHTS for agonist of cAMP-regulated guanine nucleotide exchange factor 3 (EPAC1) (AID 1645881). Also: nearly all actives have a fitted effect of over 75% in size. Also: potency is read from the fitted curve at half-maximal effect.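 As to activation: EPAC1 catalysed release of BODIPY-GDP from Rap1B seen as fluorescence loss; 100% = effect of cAMP agonist control.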
Assay [4] addresses Rap guanine nucleotide exchange factor 4 (Homo sapiens) (UniProt Q8WZA2). Put plainly: Confirmatory qHTS for agonist of cAMP-regulated guanine nucleotide exchange factor 4 (EPAC2) (AID 1645884).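 Also: nucleotide exchange releases bodipy-GDP from Rap1 and this lowers its fluorescence; nearly all actives have a fitted effect of over 65% in size.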 Also: potency is read from the fitted curve at half-maximal effect. As to activation: % is scaled to controls: 0 for no effect and ±100 for the full control effect.
Assay [5] shares this target. Nature of the assay: Confirmatory qHTS for antagonist of cAMP-regulated guanine nucleotide exchange factor 4 (EPAC2) (AID 1645885). Also: nearly all actives have a fitted effect of over 25% in size. Also: potency is read from the fitted curve at half-maximal effect. As to activity change, negative = inhibition: % is scaled to controls: 0 for no effect and ±100 for the full control effect.
The target in assay [6] is Rap guanine nucleotide exchange factor 3 (Homo sapiens) (UniProt O95398). Nature of the assay: Counterscreen qHTS for antagonist of cAMP-regulated guanine nucleotide exchange factor 3 (EPAC1) (AID 1645888). Also: % of control where 0% means no effect. The method in brief: (§1)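 Measured: fluorescence of BODIPY-GDP bound to Rap1B, which falls as exchange proceeds. Conditions include 50 uM competing GDP, 5 and 30 min reads, and a later cAMP challenge for antagonist detection.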
A general note: The purpose of a counterscreen is to sort out artefacts and off-target activity.

Assay [7] has the same target. Put plainly: Counterscreen qHTS for agonist of cAMP-regulated guanine nucleotide exchange factor 3 (EPAC1) (AID 1645889). Also: nearly all actives have a fitted effect of over 40% in size. Also: potency is read from the fitted curve at half-maximal effect. As to activation: % of control where 0% means no effect. The method in brief: as §1
For assay [8], the target named is ATPase family AAA domain-containing protein 5 (Homo sapiens) (UniProt Q96QE3). Put plainly: HTS assay for small molecules that inhibit ELG1-dependent DNA repair in human embryonic kidney (HEK293T) cells expressing luciferase-tagged ELG1: Hit Confirmation (AID 624248). Also: potency is read from the fitted curve at half-maximal effect; nearly all actives have a fitted effect of over 55% in size. The note with it: HEK293T ELG1-luciferase levels, luminescence; cells co-treated with 5-fluorouridine. A digest of the protocol:
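Cells (2,000/well) received 5-Fluorouridine plus pin-transferred compound or DMSO and were incubated 16 hr at 37 °C, 5% CO2. Luciferase activity was read by ONE-Glo luminescence after 30 min at room temperature; inhibitors suppress the signal.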

For assay [9] the target is unchanged. Put plainly: qHTS screen for small molecules that inhibit ELG1-dependent DNA repair in human embryonic kidney (HEK293T) cells expressing luciferase-tagged ELG1: Hit Confirmation using MMS Stimulated ELG1 (AID 624249). Also: potency is read from the fitted curve at half-maximal effect; nearly all actives have a fitted effect of over 60% in size. A digest of the protocol: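 Two thousand ELG1-luc HEK293T cells per well were dosed with compound and MMS (final 10 µM) and then read for luciferase by Amplight 16 h afterward.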

Assay [10] in a line: qHTS screen for small molecules that inhibit ELG1-dependent DNA repair: Hit Confirmation with MMS Viability (AID 624251).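 Also: viability read 16 h after compound addition; % is scaled to controls: 0 for no effect and ±100 for the full control effect; nearly all actives have a fitted effect of over 60% in size.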 A digest of the protocol: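 Sixteen hours of compound exposure with MMS at 10 µM final preceded a CellTiter-Glo viability readout in ELG1-luciferase HEK293T cells, which were dosed about 5 h after seeding.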
Assay [11] can be described thus: qHTS for Inhibitors of the vitamin D receptor (VDR): Hit Validation using a Texas Red Assay (AID 602201). Also: potency is read from the fitted curve at half-maximal effect. A digest of the protocol:
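Fluorescence polarization (Ex 595/Em 615 nm) of Texas Red (7 nM) with 1.5 uM VDR-LBD and LG19078 (final concentrations). Compounds were incubated for 2 hours at room temperature.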

Assay [12] concerns the target Phosphoglycerate kinase, glycosomal (Trypanosoma brucei brucei) (UniProt P07378). Nature of the assay: qHTS for inhibitors of Phosphogylcerate Kinase: Hit Validation Screen (AID 686980). Also: potency is read from the fitted curve at half-maximal effect; nearly all actives have a fitted effect of over 65% in size. The note with it: TbPGK coupled GAPDH assay, Kinase-Glo luminescence. The method in brief: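 Recombinant glycosomal PGK reaction used 1,3-bisphosphoglycerate generated in-well by GAPDH (100nM final) in 100mM TEA pH 7.6, 5mM MgCl2, 0.01% Tween-20. After 60 minutes at room temperature, ATP was read by Kinase-Glo Plus luminescence end-point.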

In assay [13] the target is DNA polymerase iota (Homo sapiens) (UniProt Q9UNA4). Put plainly: qHTS for Inhibitors of Polymerase Iota: Confirmatory Assay for Cherry-picked Compounds (AID 720496). Also: potency is read from the fitted curve at half-maximal effect. To be noted: Pol iota primer extension, TAMRA/BHQ fluorescence. The method in brief:
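Extension of a quenched TAMRA-reporter/BHQ-2-template DNA substrate (50 nM) by 10 nM Pol iota after 15 min compound preincubation. Strand-displacement fluorescence (525/598 nm) was read kinetically at 0 and 10 min. Buffer-only wells served as negative control.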

The target of assay [14] is Flap endonuclease 1 (Homo sapiens) (UniProt P39748). Nature of the assay: qHTS Assay for the Inhibitors of FEN1: Confirmatory Assay for Cherry-picked Compounds (AID 720498). Also: potency is read from the fitted curve at half-maximal effect; nearly all actives have a fitted effect of over 60% in size. The note with it: FEN1 flap cleavage, TAMRA/BHQ2 fluorogenic DNA substrate. The method in brief:
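Human FEN1 (10 nM reagent) was preincubated with compounds for 15 min at room temperature, then 50 nM final double-flap DNA substrate (5'-TAMRA flap, BHQ-2 quencher strand) was added. Fluorescence (ex 525/em 598 nm) was read at 0 and 15 min.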

Assay [15] has as its target DNA polymerase eta (Homo sapiens) (UniProt Q9Y253). Put plainly: qHTS for Inhibitors of Polymerase Eta: Confirmatory Assay for Cherry-picked Compounds (AID 720502). Also: potency is read from the fitted curve at half-maximal effect. To be noted: Pol eta primer extension, TAMRA/BHQ fluorescence, 10 min. The method in brief:
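10 nM Pol eta + cpd, 15 min RT; start w/ 50 nM final primer/TAMRA-reporter/BHQ-2-template substrate; kinetic read 0 and 10 min, ex 525/em 598 nm. Buffer-only wells = negative control.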

Rap guanine nucleotide exchange factor 3 (Homo sapiens), sequence (O95398 whole entry, looked up): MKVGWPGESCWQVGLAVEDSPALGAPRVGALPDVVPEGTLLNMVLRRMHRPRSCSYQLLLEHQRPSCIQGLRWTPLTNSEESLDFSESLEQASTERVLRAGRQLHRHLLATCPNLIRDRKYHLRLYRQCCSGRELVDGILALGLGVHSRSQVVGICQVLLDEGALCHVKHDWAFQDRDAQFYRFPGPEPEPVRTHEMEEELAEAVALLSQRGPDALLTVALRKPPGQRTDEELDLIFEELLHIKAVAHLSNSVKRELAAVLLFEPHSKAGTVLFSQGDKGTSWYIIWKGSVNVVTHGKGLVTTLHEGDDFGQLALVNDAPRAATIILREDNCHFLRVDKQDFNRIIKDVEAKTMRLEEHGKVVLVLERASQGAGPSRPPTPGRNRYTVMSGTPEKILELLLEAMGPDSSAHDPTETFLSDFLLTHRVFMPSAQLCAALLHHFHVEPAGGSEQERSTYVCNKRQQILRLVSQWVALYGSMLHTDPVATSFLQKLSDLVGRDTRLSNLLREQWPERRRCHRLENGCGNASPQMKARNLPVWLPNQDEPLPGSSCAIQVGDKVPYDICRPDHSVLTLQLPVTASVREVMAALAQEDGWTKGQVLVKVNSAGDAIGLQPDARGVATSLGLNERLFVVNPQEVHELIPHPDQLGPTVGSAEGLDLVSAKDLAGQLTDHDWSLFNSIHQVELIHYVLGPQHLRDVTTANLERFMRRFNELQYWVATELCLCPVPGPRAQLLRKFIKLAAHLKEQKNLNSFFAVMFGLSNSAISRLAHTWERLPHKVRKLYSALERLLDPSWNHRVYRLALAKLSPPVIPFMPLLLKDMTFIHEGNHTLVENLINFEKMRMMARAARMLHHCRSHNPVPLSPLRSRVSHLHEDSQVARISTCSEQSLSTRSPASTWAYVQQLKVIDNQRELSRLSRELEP
Tumor susceptibility gene 101 protein (Homo sapiens), sequence (Q99816 whole entry, looked up): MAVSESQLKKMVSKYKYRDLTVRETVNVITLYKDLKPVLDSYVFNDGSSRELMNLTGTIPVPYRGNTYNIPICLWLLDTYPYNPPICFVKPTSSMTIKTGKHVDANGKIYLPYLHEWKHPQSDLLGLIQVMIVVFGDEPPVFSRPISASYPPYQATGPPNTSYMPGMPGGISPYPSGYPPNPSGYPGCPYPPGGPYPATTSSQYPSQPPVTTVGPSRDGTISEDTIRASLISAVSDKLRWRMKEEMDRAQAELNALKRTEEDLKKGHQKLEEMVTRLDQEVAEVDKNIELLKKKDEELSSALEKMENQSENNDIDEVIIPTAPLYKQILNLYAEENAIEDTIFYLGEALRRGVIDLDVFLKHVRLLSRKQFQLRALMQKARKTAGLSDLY
Rap guanine nucleotide exchange factor 4 (Homo sapiens), sequence (Q8WZA2 whole entry, looked up): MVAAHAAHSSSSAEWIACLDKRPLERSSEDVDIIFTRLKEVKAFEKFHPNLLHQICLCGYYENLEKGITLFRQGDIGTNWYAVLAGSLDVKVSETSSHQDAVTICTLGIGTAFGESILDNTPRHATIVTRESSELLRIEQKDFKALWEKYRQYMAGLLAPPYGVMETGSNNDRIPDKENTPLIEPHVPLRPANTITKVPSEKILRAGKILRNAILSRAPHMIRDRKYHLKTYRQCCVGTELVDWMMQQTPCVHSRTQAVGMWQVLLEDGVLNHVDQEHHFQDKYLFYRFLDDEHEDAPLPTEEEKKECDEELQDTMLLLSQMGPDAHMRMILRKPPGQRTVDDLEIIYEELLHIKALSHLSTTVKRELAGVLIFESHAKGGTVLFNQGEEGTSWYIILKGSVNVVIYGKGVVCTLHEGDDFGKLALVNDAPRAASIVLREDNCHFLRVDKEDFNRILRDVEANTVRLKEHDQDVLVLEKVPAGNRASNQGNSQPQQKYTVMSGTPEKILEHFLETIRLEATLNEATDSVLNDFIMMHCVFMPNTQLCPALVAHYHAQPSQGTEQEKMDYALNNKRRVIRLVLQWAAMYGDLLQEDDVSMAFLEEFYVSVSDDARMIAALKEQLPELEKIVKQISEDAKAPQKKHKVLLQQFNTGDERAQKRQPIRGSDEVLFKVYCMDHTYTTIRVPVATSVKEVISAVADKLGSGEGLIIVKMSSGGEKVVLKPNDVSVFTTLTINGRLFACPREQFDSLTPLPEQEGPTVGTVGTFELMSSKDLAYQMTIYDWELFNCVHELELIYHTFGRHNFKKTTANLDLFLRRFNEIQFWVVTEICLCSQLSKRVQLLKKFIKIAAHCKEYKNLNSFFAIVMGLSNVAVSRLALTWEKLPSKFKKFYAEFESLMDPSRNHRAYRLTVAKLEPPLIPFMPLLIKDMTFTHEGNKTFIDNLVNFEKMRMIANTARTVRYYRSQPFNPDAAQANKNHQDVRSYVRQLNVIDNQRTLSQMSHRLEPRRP
ATPase family AAA domain-containing protein 5 (Homo sapiens), sequence (Q96QE3 whole entry, looked up, the tested form may be a part): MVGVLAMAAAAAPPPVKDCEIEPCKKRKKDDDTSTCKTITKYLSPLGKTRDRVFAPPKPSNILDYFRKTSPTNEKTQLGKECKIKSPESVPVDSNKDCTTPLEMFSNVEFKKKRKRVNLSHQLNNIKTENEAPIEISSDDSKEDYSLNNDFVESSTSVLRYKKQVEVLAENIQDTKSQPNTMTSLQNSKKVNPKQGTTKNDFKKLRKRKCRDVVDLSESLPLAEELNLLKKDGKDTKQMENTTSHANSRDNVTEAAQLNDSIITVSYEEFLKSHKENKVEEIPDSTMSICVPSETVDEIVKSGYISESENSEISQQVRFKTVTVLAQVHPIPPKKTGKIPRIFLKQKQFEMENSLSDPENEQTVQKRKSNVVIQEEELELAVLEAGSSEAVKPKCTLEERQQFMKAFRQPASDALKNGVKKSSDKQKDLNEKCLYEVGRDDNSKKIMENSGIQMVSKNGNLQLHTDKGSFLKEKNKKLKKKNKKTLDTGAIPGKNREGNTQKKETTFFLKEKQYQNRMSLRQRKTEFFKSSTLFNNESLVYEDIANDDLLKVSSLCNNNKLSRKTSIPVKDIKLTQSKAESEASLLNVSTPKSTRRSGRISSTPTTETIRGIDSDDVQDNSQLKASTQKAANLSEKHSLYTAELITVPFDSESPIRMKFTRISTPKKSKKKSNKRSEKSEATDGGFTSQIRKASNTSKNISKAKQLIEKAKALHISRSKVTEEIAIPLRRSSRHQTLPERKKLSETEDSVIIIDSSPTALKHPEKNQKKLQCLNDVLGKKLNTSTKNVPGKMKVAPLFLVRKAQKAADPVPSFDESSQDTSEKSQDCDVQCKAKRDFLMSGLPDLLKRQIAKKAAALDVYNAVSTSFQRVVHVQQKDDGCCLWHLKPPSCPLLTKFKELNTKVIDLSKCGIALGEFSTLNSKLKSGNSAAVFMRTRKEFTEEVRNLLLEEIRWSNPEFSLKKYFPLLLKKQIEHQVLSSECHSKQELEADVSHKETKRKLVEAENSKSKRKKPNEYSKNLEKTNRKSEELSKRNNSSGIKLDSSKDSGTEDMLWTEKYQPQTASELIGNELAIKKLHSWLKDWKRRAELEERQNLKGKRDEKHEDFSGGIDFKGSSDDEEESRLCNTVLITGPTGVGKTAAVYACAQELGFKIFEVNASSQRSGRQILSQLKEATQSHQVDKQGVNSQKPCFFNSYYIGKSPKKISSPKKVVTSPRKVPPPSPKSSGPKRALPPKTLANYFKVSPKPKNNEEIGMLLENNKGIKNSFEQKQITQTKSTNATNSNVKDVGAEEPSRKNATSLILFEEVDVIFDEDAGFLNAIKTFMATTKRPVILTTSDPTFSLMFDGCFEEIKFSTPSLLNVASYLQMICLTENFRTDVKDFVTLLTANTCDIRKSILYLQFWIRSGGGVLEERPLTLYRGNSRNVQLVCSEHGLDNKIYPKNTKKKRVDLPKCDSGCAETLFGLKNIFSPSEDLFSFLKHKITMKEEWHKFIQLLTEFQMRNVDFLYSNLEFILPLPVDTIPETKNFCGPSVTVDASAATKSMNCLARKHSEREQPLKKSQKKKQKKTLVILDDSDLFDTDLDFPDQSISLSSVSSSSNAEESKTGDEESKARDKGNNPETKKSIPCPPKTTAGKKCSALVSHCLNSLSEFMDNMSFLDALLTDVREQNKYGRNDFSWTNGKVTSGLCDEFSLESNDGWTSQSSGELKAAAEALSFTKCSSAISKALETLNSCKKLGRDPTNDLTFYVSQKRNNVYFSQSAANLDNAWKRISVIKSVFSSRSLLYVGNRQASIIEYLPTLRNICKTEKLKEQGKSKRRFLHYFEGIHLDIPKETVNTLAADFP
Phosphoglycerate kinase, glycosomal (Trypanosoma brucei brucei), sequence (P07378 whole entry, looked up): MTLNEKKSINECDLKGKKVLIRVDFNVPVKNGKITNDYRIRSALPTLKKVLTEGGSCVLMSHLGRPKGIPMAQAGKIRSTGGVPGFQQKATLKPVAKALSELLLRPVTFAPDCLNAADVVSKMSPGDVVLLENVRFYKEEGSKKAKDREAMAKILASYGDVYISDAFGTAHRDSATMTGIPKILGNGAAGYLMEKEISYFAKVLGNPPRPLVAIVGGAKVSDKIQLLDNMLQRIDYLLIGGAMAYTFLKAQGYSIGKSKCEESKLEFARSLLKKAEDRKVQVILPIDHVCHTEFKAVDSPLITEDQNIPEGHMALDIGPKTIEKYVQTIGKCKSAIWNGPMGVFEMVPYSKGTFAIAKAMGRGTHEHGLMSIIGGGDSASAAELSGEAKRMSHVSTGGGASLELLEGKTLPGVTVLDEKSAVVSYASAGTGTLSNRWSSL
Flap endonuclease 1 (Homo sapiens), sequence (P39748 whole entry, looked up): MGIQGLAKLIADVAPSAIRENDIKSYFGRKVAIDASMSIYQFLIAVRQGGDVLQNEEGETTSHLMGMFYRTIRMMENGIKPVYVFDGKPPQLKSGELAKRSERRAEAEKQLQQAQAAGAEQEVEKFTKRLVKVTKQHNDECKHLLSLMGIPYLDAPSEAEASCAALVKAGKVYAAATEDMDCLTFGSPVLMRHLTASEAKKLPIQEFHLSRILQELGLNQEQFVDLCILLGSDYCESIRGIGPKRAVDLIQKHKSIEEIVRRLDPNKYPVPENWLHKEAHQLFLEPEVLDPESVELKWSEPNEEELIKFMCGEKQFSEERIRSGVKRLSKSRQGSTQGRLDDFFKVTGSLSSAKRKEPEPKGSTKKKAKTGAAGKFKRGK

Take `Cc1cc2nc3c(=O)n(C4CCCCC4)c(=O)[nH]c3nc2cc1N`: the Potency in [1] is 0.651 µM (active); in assay [3] it was 56.2 µM (active); in assay [4], 56.2 µM (active); in assay [7] it was 25.1 µM (active). Besides, the Potency result in [2], in [5] and in assay [6] was “inactive” each time.
On to `COc1ccc(-c2cc(C(=O)N(C)CC(=O)Nc3ccccc3Cl)c3ccccc3n2)cc1OC`, for which the Potency is 4.99 µM (active) in assay [8] and 12.5 µM (active) in assay [9]. Besides, the compound was called inactive in [10]. Further, the Potency result in assay [2], in [3] and in assay [5] was “inactive” in each case. In addition, the activation in assay [4] is 3.75% [at 17.1 µM, percent relative to cAMP agonist control]. Moreover, in assay [6], the activity change, negative = inhibition is -9.19% [at 30.8 µM].
Regarding `Cc1cc(NS(=O)(=O)c2ccc(NC(=O)COc3c(C)cc(Br)cc3C)cc2)no1`, the Potency result in assay [1], in [2], in assay [3], in assay [4], in assay [5] and in assay [6] was “inactive” in each case. Further, the Potency entry in assay [7] was “inactive”.
Consider `Cn1c(=O)c(N)c2c3c(c(Br)ccc31)C(=O)c1ccccc1-2`, for which the Potency in assay [1] is 1.63 µM (active); in [2] it was 26.9 µM (active); in assay [5] it was 26.9 µM (active). The Potency result in assay [3], in [4], in [6] and in assay [7] was “inactive” each time.
Turning to `Cc1ccc(/C(O)=C2/C(=O)C(=O)OC2c2ccc(Cl)cc2)cc1` (stereo not given), the Potency in assay [11] was 7.08 µM (active); in assay [2] it was 39.8 µM (active). For the same compound, the Potency entry in [3] and in [5] was “inactive” each time. The activation is 1.22% [at 17.1 µM, percent relative to cAMP agonist control] in [4] and 5.06% [at 30.8 µM] in assay [7]. The activity change, negative = inhibition in assay [6] was -12.7% [at 30.8 µM].
Take `Cc1cc(C(=O)Nc2ccon2)c(C)o1`: the Potency result in assay [2], in assay [3], in assay [4] and in [7] was “inactive” throughout. Further, the Potency in [5] was 84.9 µM (active).
Take `CCOc1ccc(CNC(=O)c2ccccc2NC(=O)c2nsc3ccccc23)cc1`: the Potency entry in assay [2], in [3], in [4] and in [7] was “inactive” each time. In addition, the outcome in [5] is “inactive [at 12.7 µM]”.
For the compound `CC(=O)c1cccc(NC(=O)c2c(-c3ccccc3)c(-c3ccccc3)nn(C)c2=O)c1`, the Potency result in [2], in [3], in assay [4], in [5] and in assay [7] was “inactive” each time.
As to `CCOc1ccc(NC(=O)c2ccc(NC(=O)COC(=O)c3ccc(NC(=O)CC#N)cc3)cc2)cc1`, the Potency is 8.19 µM (active) in [12], 4.74 µM (active) in [13], 67.5 µM (active) in assay [14] and 75.7 µM (active) in assay [15]. The Potency entry in assay [2], in [3], in [4], in assay [5] and in [6] was “inactive” throughout.

Source of the values: PubChem BioAssay (NCATS).
